GoLoco inh red: inhibitors of human Gai1-RGS12 GoLoco interaction (red fluorophore); Potency, µM (highest dose often 61.6 µM), most hits filed as inhibitors; AID 880; Gai1:RGS12 GoLoco peptide FP, rhodamine, 10 min; 230,000 compounds, 0.44% hits; P63096; active = well fitted inhibition curve with a large enough effect, not every such curve was filed as active; inactive = no such curve, though single readings can be large or run the other way; note: nearly all actives have a fitted effect of over 30% in size
CBFb-RUNX1 inh: CBF-beta/RUNX1 interaction disruption | Q01196+Q13951 | AlphaScreen CBFb-His/RUNX1-biotin binding, biochemical | Potency, µM (doses to about 59.8 µM), actives largely listed as inhibitors | 230,000 tested, under 10 active
Target sequence (Q01196 whole entry, looked up): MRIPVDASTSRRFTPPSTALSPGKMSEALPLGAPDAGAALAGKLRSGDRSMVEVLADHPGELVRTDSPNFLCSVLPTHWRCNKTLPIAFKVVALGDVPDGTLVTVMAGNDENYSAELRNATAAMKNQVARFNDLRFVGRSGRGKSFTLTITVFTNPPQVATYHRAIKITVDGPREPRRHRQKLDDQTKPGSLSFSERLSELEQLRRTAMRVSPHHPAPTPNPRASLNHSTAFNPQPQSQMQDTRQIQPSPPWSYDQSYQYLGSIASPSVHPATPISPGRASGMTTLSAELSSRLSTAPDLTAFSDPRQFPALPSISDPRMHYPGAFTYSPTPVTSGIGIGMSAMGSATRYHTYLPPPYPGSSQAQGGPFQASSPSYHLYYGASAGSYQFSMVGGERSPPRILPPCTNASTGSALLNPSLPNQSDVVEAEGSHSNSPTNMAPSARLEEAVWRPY
Target sequence (Q13951 whole entry, looked up): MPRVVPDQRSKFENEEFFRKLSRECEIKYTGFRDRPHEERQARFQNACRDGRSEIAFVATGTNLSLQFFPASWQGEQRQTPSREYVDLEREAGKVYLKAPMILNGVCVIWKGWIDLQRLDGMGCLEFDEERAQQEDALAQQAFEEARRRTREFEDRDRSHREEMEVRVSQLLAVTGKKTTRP
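His-tagged CBF-beta and biotinylated RUNX1 (30 nM each) were premixed 20 min at room temperature, exposed to compound for 15 min, then given nickel-chelate and streptavidin AlphaScreen beads (50 ng each). After 90 min, AlphaScreen signal was read.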
ERK EGF block: blocks ERK signaling stimulated by EGF. HEK293-V1b, EGF-stimulated phospho-ERK AlphaScreen. Potency, µM (doses to about 11.5 µM), most hits filed as inhibitors. 130,000 compounds, 0.41% hits. AID 1454; note: nearly all actives have a fitted effect of over 55% in size
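Concentration-response of compounds against EGF-driven ERK phosphorylation in V1b-expressing HEK293 cells; 30 min preincubation, 5 min EGF, AlphaScreen detection; Normalized to DMSO basal and 25 nM EGF.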
Large screens that a line does not name were inactive; ! = not confirmed by another sample. Only some compounds are listed: those with a hit (about 0.5% of all), similar ones and a draw of the others. Unless noted, calls come from the whole dose curve; as a rule, active = well fitted curve in the direction sought with a large enough effect; inconclusive = small, poorly fitted or top-dose-only effect, or another doubt; inactive = no such curve, though single readings can be large; an effect the other way counts as inactive or inconclusive.

Cc1cc(O)c(C=O)c2c1C(=O)Oc1c(CO)c(O)c3c(c1O2)C(O)OC3=O (stereo unspecified)	GoLoco inh red 11µM (no result: CBFb-RUNX1 inh)
CC(C)N1C(=O)CC2(CC[N+](C)(CCOC(=O)C(c3ccccc3)c3ccccc3)CC2)C1=O (stereo unspecified)	GoLoco inh red 11µM (no result: ERK EGF block)
O=C(NC(=S)NN1CCCCC1c1cccnc1)c1ccc(Br)cc1 (stereo unspecified)	ERK EGF block 14.1µM
Cc1ccc(C2CC(=O)C=C(Nc3ccc(Cl)cc3)C2)cc1 (stereo unspecified)	none
COC1=C(OC)C(=O)c2ccccc2C1=O	none
Cn1cc(/C=C2\SC(=O)N(c3ccc(O)cc3)C2=O)c2ccccc21	ERK EGF block 35µM
CC1(C)CC(N2CCN(Cc3ccccc3)CC2)=CC(=[N+]2CCCCC2)C1	GoLoco inh red 25µM
c1csc(CNc2ncnc3ccc(-c4ccc5c(c4)OCO5)cc23)c1	ERK EGF block inconclusive (no result: CBFb-RUNX1 inh)
CC(=O)c1coc2c1cc(O)c1ccccc12	none (no result: ERK EGF block)
CC[C@H](C)[C@H](NC(=O)[C@H](CCCNC(=N)N)NC(=O)[C@@H]1CCCN1C(=O)[C@H](Cc1ccccc1)NC(=O)[C@H](Cc1cnc[nH]1)NC(=O)[C@H](CCCNC(=N)N)NC(=O)[C@@H](NC(=O)[C@H](C)NC(=O)[C@H](CCC(=O)O)NC(=O)[C@H](CC(N)=O)NC(=O)[C@@H](N)CCCCN)C(C)C)C(=O)N[C@@H](Cc1c[nH]c2ccccc12)C(=O)N[C@@H](CC(C)C)C(=O)O	none (no result: GoLoco inh red, ERK EGF block)
NC(=O)c1ccc(C[C@H](C(=O)O)N2C(=O)c3ccc(C(=O)O)cc3C2=O)cc1	none (no result: GoLoco inh red, ERK EGF block)
CCOC(=O)[C@@]12C[C@@H]1/C(=N/O)c1ccccc1O2	none
CCCCC/C=C\C\C=C/C=C/C=C/[C@@H](O)[C@@H](O)CCCC(=O)O	none
CC(=O)NCCNc1nc(-c2ccccc2C)nc2ccccc12	none (no result: CBFb-RUNX1 inh, ERK EGF block)
CC1(C)[C@@H](O[C@H]2O[C@H](C(=O)O)[C@@H](O)[C@H](O)[C@H]2O[C@@H]2O[C@H](C(=O)O)[C@@H](O)[C@H](O)[C@H]2O)CC[C@]2(C)[C@H]3C(=O)C=C4[C@@H]5C[C@@](C)(C(=O)O)CC[C@]5(C)CC[C@@]4(C)[C@]3(C)CC[C@@H]12	none (no result: ERK EGF block)
O=C1c2c(O)ccc(O)c2C(=O)c2c(NCCNCCO)ccc(NCCNCCO)c21	CBFb-RUNX1 inh inconclusive, ERK EGF block 20µM!
O=C(O)CO	none (no result: GoLoco inh red, ERK EGF block)
CC(C)(C)OC(=O)[C@H](C1N[C@@H](C(=O)O)C(C)(C)S1)N1C(=O)c2ccccc2C1=O (stereo partly specified)	none (no result: CBFb-RUNX1 inh, ERK EGF block)
c1ccc(-c2ccc(CN3CCN(c4ncccn4)CC3)cc2)cc1	none (no result: GoLoco inh red, ERK EGF block)
CC1(C)CC(NNCCC#N)=CC(=[N+]2CCCC2)C1	none
Cc1cc(O)c(C=O)c2c1C(=O)Oc1c(COC(=O)/C=C/C(=O)O)c(O)c(C(=O)O)c(C)c1O2	none (no result: CBFb-RUNX1 inh)
O=C(Nc1ccc(Nc2ccccc2)cc1)Nc1ccccc1Cl	CBFb-RUNX1 inh inconclusive, ERK EGF block 28µM
COc1ccc(N)c2c1C(=O)c1ccccc1C2=O	CBFb-RUNX1 inh inconclusive, ERK EGF block 20µM
Cc1nc(COC(=O)c2cc(O)c3ccccc3c2O)cs1	GoLoco inh red 25µM
COc1ccc(S(=O)(=O)N2CCCC2)c(Cl)c1Cl	none
O=C(OCCN1CCOCC1)C(c1ccccc1)c1ccccc1	none (no result: ERK EGF block)
O=C1c2cccc3cccc(c23)C(=O)N1CCN1CCN(CC(O)COCc2ccc(Cl)cc2)CC1 (stereo unspecified)	ERK EGF block 31.6µM
CC(=O)c1ccc(C2C=CC(Oc3ccc(F)cc3C)C(CO)O2)cc1 (stereo unspecified)	none (no result: GoLoco inh red, ERK EGF block)
Clc1cccc2c1Sc1ccccc1CC2N1CCNCC1 (stereo unspecified)	ERK EGF block 28µM
O=C(O)CCC(=O)c1cccc2ccccc12	none (no result: ERK EGF block)
O=C(O)CCCC/C=C\C[C@@H](O)/C=C/C=C/C=C\[C@@H](O)CCCC(=O)O	none
CC[C@@H](C)C(N)C(=O)O (stereo partly specified)	none (no result: GoLoco inh red, ERK EGF block)
CCOC(=O)C1=C(SCC)c2cc3c(n2C1=O)CCCC3	ERK EGF block 25.1µM
C=CC[C@](C)(Nc1ccc(OC)cc1)C(=O)OCC	none
COc1cccc(-c2cc(NCc3cnc(C)cn3)ncn2)c1	none (no result: CBFb-RUNX1 inh, ERK EGF block)
COc1ccc(C(=O)/C=C/c2ccc(N3CCCCC3)c([N+](=O)[O-])c2)cc1	CBFb-RUNX1 inh inconclusive, ERK EGF block 31.6µM
COc1cccc2c1C(=O)c1c(O)c3c(c(O)c1C2=O)C[C@@](O)(C(=O)CO)C[C@@H]3OC1C[C@@H](N)[C@H](O)[C@H](C)O1 (stereo partly specified)	GoLoco inh red 3.55µM (no result: ERK EGF block)
CCOC(=O)c1cnc2cc3c(cn2c1=O)CCCC3	none (no result: ERK EGF block)
O=C(Oc1ccccc1)N1CCC[C@@]2(CCN(c3ccncc3)C2)C1	none (no result: CBFb-RUNX1 inh)
CCN(CC)c1ccc(/C=N/N2CCN(Cc3cccc4ccccc34)CC2)c(O)c1	none (no result: ERK EGF block)
O=C1c2ccccc2C(=O)c2c(Nc3ccc(CCO)cc3)ccc(O)c21	ERK EGF block 14µM (no result: CBFb-RUNX1 inh)
Cc1cc(N2CCOCC2)nc(N)n1	none
CCCCCCCN[C@H]1CCC[C@@H]1CCCCCCC(=O)O	none
N=c1ccn2c(n1)O[C@H]1[C@@H](O)[C@@H](CO)O[C@H]12	none
CC1(C)CC(=O)C=C(N2CCN(C3=CC(=O)CC(C)(C)C3)CC2)C1	none (no result: ERK EGF block)
O=C(Nc1cccc(Cl)c1)c1cc(N=Nc2ccc([N+](=O)[O-])cc2Cl)ccc1O	ERK EGF block 14.1µM (no result: CBFb-RUNX1 inh)
O=c1[nH]c2cc3ccccc3cc2nc1C(F)(F)F	none
CCC/C=C/C(C)O (stereo unspecified)	none
Cc1ccc(S(=O)(=O)/C=C\C#N)cc1	none
Cc1ccc(C)c(OCC(O)CN2CCN(CCN3C(=O)c4cccc5cccc(c45)C3=O)CC2)c1 (stereo unspecified)	ERK EGF block inconclusive
CCOC(=O)CC1(c2ccccc2)CCOC(C)(C)C1 (stereo unspecified)	none (no result: ERK EGF block)
O=C1C=C(Nc2ccc(Cl)cc2)CC(c2ccc(Cl)cc2)C1 (stereo unspecified)	ERK EGF block 14µM
COc1cccc([C@@H]2Oc3ccc(OC)cc3/C(=N/OC[C@@H](O)COCc3ccco3)[C@@H]2O)c1	none (no result: GoLoco inh red, ERK EGF block)
Cc1nc(COC(=O)c2ccc(CO)cc2)cs1	none (no result: ERK EGF block)
COc1ccc(N2CCC(CNC(=O)Nc3ccc(OC)cc3OC)C2)cc1 (stereo unspecified)	CBFb-RUNX1 inh inconclusive (no result: ERK EGF block)
COc1ccc(OC)c2c1C(=O)C(Cl)=C(Cl)C2=O	GoLoco inh red 0.45µM, ERK EGF block 28µM
CN1CC(O)C2=CC(=O)C(=O)C=C21 (stereo unspecified)	GoLoco inh red 3.55µM, CBFb-RUNX1 inh inconclusive (no result: ERK EGF block)
CC1OC(OC2C(OC3C(O[C@H]4CC[C@]5(C)C6C=C[C@]78OC[C@@]9(CC[C@@H](C)[C@H](C)C97)[C@H](O)C[C@@]8(C)[C@]6(C)CC[C@H]5C4(C)C)OC(C)C(O)C3O)OC(CO)C(O)C2O)C(O)C(O)C1O (stereo partly specified)	ERK EGF block 11.2µM
Cc1nc2ccc(S(=O)(=O)Nc3ccc(-c4nc5cccnc5s4)cc3)cc2s1	none
COc1ccc(C(=O)/C(=C\c2ccco2)N2C=CC=CC2=C(C#N)C#N)cc1	none (no result: ERK EGF block)
CCCC[C@@H]1CCCO[C@@](C(=O)NCCN2CCOCC2)(C(F)(F)F)C1	none (no result: GoLoco inh red, ERK EGF block)
NC(C(=O)O)C(CC(=O)O)c1ccc(Cl)cc1 (stereo unspecified)	none (no result: ERK EGF block)
O=C(Nc1ccccc1Cl)Nc1ccccc1Cl	none
CCN(CC)c1ccc(/C=N/N2CCN(Cc3ccc(Cl)cc3)CC2)c(O)c1	ERK EGF block 14.1µM
COc1ccc(C(=O)OCC[N+]2(C)CCOCC2)cc1	GoLoco inh red 7.94µM
N#CC(C#N)=C1C=CC=CN1/C(=C\c1ccco1)C(=O)c1ccccc1	ERK EGF block 14µM
COC(=O)C1C[C@@H]2C3=C(C(=O)[C@@](C)(NC(=O)c4ccccc4)C3[C@H](C(=O)OC)C1)[C@H](C)n1c(=O)n(-c3ccccc3)c(=O)n12 (stereo partly specified)	none (no result: GoLoco inh red, ERK EGF block)

Source: PubChem BioAssay
